Structures are written as SMILES. Results filed as inconclusive are left out. Entries that show only a call come without a potency. The source made the active and inactive calls. Calls come from the whole dose curve; as a rule, active = well fitted inhibition curve with a large enough effect; inconclusive = small, poorly fitted or top-dose-only effect; inactive = flat fitted curve, though single readings scatter.
Potency is the fitted concentration of half-maximal effect.

The subject of this experiment is HACAT. Kind of experiment: qHTS assay to identify novel small-molecules to repurpose for Merkel cell carcinoma treatment (AID 1296009). Note: nearly all actives have a fitted effect of over 60% in size. As to conditions: MCC and control cell lines, CellTiter-Glo viability, 72 h; series mostly up to 44.8 µM. The source says:
MCC is a rare and aggressive neuroendocrine skin cancer with limited treatment options. Approximately 80% of MCCs have the Merkel cell polyomavirus (MCPyV) DNA integrated into the host genome (virus-positive: VP-MCC) and viral oncogenes drive oncogenesis. The remaining MCCs are virus-negative (VN-MCC) and are caused by UV mutagenesis. To identify novel treatments for VP-MCC and/or VN-MCC we screened three VP-MCC cell lines (WAGA, MKL-1, MKL-2), three VN-MCC cell lines (MCC-13, MCC-26, UISO), and four immortalized, non-transformed control cell lines (HaCaT, HEK293T, CRL7250, NIH-3T3) against ~2,400 compounds in the NCGC Pharmaceutical Collection (NPC) and ~1,900 compounds in the Mechanism Interrogation PlatE (MiPE). Using cell viability as a readout (CellTiter-Glo assay) we found both overlapping and distinct drugs that can be repurposed for the treatment of VP-MCC and VN-MCC.
A high-throughput screen was conducted in 1536-well white flat bottom plates (Corning) on a Kalypsys robotic system. Cell lines WAGA, MKL-1, MKL-2, MCC-13, MCC-26, UISO, HaCaT, HEK293T, CRL7250, and NIH-3T3 were screened against 2 small molecule annotated drug libraries NPC and MIPE in dose response (8 and 11 pt. respectively) measuring cell viability after 72 hours of incubation. […] A 1,536 pintool (Kalypsys) was used to transfer 23 nL of compound in DMSO to the 1,536-well assay plates. After 72 hr incubation at 37 degree celsius, 2.5 uL of CellTiter-Glo (Promega) was dispensed into each well using a BiorapTR. Plates were incubated at room temperature for 10 min, transferred to a ViewLux (PerkinElmer) and the luminescence was recorded using an exposure time of 2 seconds. Relative luminescence units (RLUs) were normalized to in-plate controls (no cells as a positive (cytotoxicity) control, DMSO as negative control) and the normalized data was processed using NCATS in-house software.
(In general: qHTS replaces the single test concentration by a dilution series.)
Consider `CC(C)c1cccc2c(-c3ccccc3)cc(-c3ccc(-c4ccc(C(=O)O)cc4)[nH]3)nc12`, for which the outcome was inactive.
Same read-out and setting: the result for `N#Cc1cc(F)cc(-c2nc(-c3ccccn3)no2)c1` reads “inactive”; that for `C[C@@H]1O[C@@H](O[C@@H]2[C@@H](O)[C@H](O[C@H]3CC[C@@]4(C)C(CC[C@]5(C)C4CC=C4[C@@H]6CC(C)(C)CC[C@]6(C(=O)O[C@@H]6O[C@H](CO)[C@@H](O)[C@H](O)[C@H]6O)CC[C@]45C)C3(C)C)O[C@H](C(=O)O)[C@H]2O)[C@H](O)[C@H](O)[C@H]1O` (stereo not given in full), “inactive [at 9.27 µM]”; that for `C[C@@H]1CC[C@]2(C(=O)O[C@@H]3O[C@H](CO)[C@@H](O)[C@H](O)[C@H]3O)CC[C@]3(C)C(=CCC4[C@@]5(C)C[C@@H](O)[C@H](O)[C@](C)(C(=O)O)C5CC[C@]43C)[C@@H]2[C@]1(C)O` (stereo not given in full), “inactive [at 17.4 µM]”.
On the same count and under the same terms, the result for `CC(C)=CCC/C(C)=C/CO[C@@H]1O[C@H](CO)[C@@H](O)[C@H](O)[C@H]1O` reads “inactive”; that for `Cc1ccccc1NC(=O)Nc1ccc(CC(=O)N(C)[C@@H](CC(C)C)C(=O)NCC[C@H](NC(=O)[C@@H]2CCCN2S(=O)(=O)c2cc(Cl)cc(Cl)c2)C(=O)O)cc1`, “inactive [at 17.4 µM]”.
The same measure, in the same setting: next, `CCCC(=O)O[C@@H]1[C@@H]2[C@@H](OC(C)=O)[C@]3(C)C(=O)[C@H]4[C@@H](OC(C)=O)C(C)(C)C[C@H]4[C@]3(C)C(=O)[C@@]2(OC(C)=O)C[C@@H]1C`: “inactive [at 17.4 µM]”; `Nc1nc2c(c(N3CCNCC3)n1)CCC1=C2[C@@H]2CCCC[C@@H]2O1`: “inactive”.
Consider `CC(C)CCC[C@@H](C)[C@H]1CC[C@H]2[C@@H]3CC(=O)[C@H]4C[C@@H](O)CC[C@]4(C)[C@H]3CC[C@]12C`, for which the molecule was called inactive.
`COc1cc2c(c(OC)c1CC=C(C)C)C[C@H](c1ccc(O)cc1O)CO2`: the outcome was inactive.
On to `COc1c2c(c(C)c3c1C(=O)OC3)OC1(C)CC(O)C34OC(OC)(CC(OC(C)=O)C3(C)C1C2)OC4(C)C` (stereo not given), for which the “outcome” value is “inactive [at 17.4 µM]”.
Same read-out and setting: next, `CCOCc1cc(OC)c(-c2ccc(C[C@H](NC(=O)c3c(F)cccc3F)C(=O)O)cc2)c(OC)c1`: “inactive”; `CNC(C)C(=O)NC(C(=O)N1CCCC1c1nc(C(=O)c2ccc(F)cc2)cs1)C1CCCCC1` (stereo not given): “inactive; activator”; `C=C(C(=O)O)C1CCC2(C)CCCC(C)(O)C2C1` (stereo not given): “inactive”.
Same read-out and setting: next, `CC1(C)CCCC2(C)C1CC(=O)C13CC(CCC12)C(O)(CO)C3` (stereo not given): “inactive”.
For the molecule `CC1(C)CC[C@]2(C(=O)O[C@@H]3O[C@H](CO)[C@@H](O)[C@H](O)[C@H]3O)CC[C@]3(C)C(=CCC4[C@@]5(C)CC[C@H](O[C@@H]6O[C@H](C(=O)O)[C@@H](O)[C@H](O)[C@H]6O)[C@@](C)(CO)C5CC[C@]43C)C2C1` (stereo not given in full), the outcome was “inactive [at 9.27 µM]”.
On the same count and under the same terms, the result for `CC(=O)O[C@@H]1[C@H](O[C@@H]2O[C@@H](CO)[C@H](O)[C@H]2O)[C@@H](O[C@@H]2O[C@@H](C)[C@H](O[C@@H]3OC[C@@H](O)[C@H](O)[C@H]3O)[C@@H](O)[C@H]2O)[C@H](OC(=O)[C@]23CCC(C)(C)C[C@H]2C2=CCC4[C@@]5(C)CC[C@H](O[C@@H]6O[C@H](C(=O)O)[C@@H](O)[C@H](O)[C@H]6O[C@@H]6O[C@H](CO)[C@H](O)[C@H](O)[C@H]6O)[C@@](C)(C=O)C5CC[C@@]4(C)[C@]2(C)CC3)O[C@@H]1C` (stereo not given in full) reads “inactive [at 9.27 µM]”; that for `C=C(C(=O)OC)C1C(O)CC2(C)C(O)CCC(=O)C2C1O` (stereo not given), “inactive”.
For the molecule `CC1OC(OC2C(C)OC(OC3C(O)C(CO)OC(O[C@H]4CC[C@@]5(C)C(CC[C@]6(C)C5CC=C5C7[C@@H](C)[C@H](C)CC[C@]7(C(=O)O)CC[C@]56C(=O)O)C4(C)C)C3O)C(O)C2O)C(O)C(O)C1O` (stereo not given in full), the outcome is “inactive [at 9.27 µM]”.
The same measure, in the same setting: the result for `Cc1ccc(N)cc1O` reads “inactive [at 92 µM]”.
Still for that read-out and setting: the result for `COC(=O)C1=CO[C@@H](O[C@@H]2O[C@H](CO)[C@@H](O)[C@H](O)[C@H]2O)[C@@H]2C(COC(C)=O)=C[C@H](O)[C@H]12` reads “inactive [at 17.4 µM]”.
Still for that read-out and setting: the result for `CO/N=C(/C(=O)N[C@@H]1C(=O)N2C(C(=O)O)=C(Cn3ccc(=N)n3CCO)CS[C@H]12)c1csc(N)n1` reads “inactive”; that for `CC(C)=C/C=C\[C@H](C)[C@H]1CC[C@]2(C)C[C@@H]3C(C)=CC(=O)C3/C(CO)=C\C[C@@H]12` (stereo not given in full), “inactive”; that for `CCC1=CC2CN(C1)Cc1c([nH]c3ccccc13)[C@@](C(=O)OC)(c1cc3c(cc1OC)N(C)[C@H]1[C@@](O)(C(=O)OC)[C@H](OC(C)=O)[C@]4(CC)C=CCN5CC[C@]31[C@@H]54)C2` (stereo not given in full), “inactive [at 17.4 µM]”.
In the case of `OCc1ccc(O[C@@H]2O[C@H](CO)[C@@H](O)[C@H](O)[C@H]2O)cc1`, the result was inactive.
Still for that read-out and setting: the result for `C=C(C(=O)O)[C@H]1C[C@]2(C)[C@@H](O)CC[C@]23O[C@H]1C[C@@H]3C` reads “inactive”; that for `Cc1cc(C)c(CNC(=O)c2cc(-c3ccc(CN4CCOCC4)cc3)cc3c2cnn3C2CCCC2)c(=O)[nH]1`, “inactive”.
Still for that read-out and setting: the result for `COc1c2cc(c(O)c1OC)-c1cc(ccc1O)CCC(O)CCCC2` (stereo not given) reads “inactive”; that for `C[C@H](CCC(=O)O)[C@H]1CC[C@H]2[C@@H]3C[C@H](O)[C@@H]4C[C@H](O)CC[C@]4(C)[C@H]3CC[C@]12C`, “inactive”.
On to `C=C1CCC[C@]2(C)CC[C@@H](C(=C)C(=O)O)[C@H](O)[C@@H]12`, for which the molecule was called inactive.
With `OCC1OC(Oc2cc(O)cc(/C=C/c3ccc(O)cc3)c2)C(O)C(O)C1O` (stereo not given), the molecule was called inactive.
As to `CNC(=O)c1ccccc1Nc1nc(Nc2ccc3c(c2OC)CCCC(N2CCN(CCO)CC2)C3)ncc1Cl` (stereo not given), the Potency is 5.8 µM (active).
As to `C/C=C/C1=CC2=C(CO1)C(=O)C(C)(O)C(OC(=O)c1c(C)cc(OC)cc1O)C2` (stereo not given), the result was inactive.
Still for that read-out and setting: next, `O=S(=O)(c1ccccc1)c1cnc2c(N3CCNCC3)cccc2c1`: “inactive”.
In the case of `CC1(C)CCC(C)(C)c2cc(C3(c4ccc(C(=O)O)cc4)OCCO3)ccc21`, the molecule was classed as inactive.
As to `CC(C)(O)C1CCC(C)(C2CCC3(C)C4CCC5C(C)(C(=O)OC6OC(CO)C(O)C(O)C6O)C(O)CC(O)C56CC46CCC23C)O1` (stereo not given), the “outcome” value is “inactive [at 17.4 µM]”.
Same read-out and setting: the result for `COC1/C=C/C(C)(O)C(SCC(N)C(=O)O)CC(=O)OC(C)C(C)CC/C=C/1C` (stereo not given) reads “inactive [at 17.4 µM]”; that for `Cc1cc(OCc2nc(-c3ccccc3Cl)cs2)ccc1OCC(=O)O`, “inactive”.
Same read-out and setting: the result for `CC[C@]12C=CCN3CC[C@@]4(c5cc([C@@]6(C(=O)OC)C[C@H]7C[C@@H](C(C)(F)F)CN(Cc8c6[nH]c6ccccc86)C7)c(OC)cc5N(C)[C@H]4[C@@](O)(C(=O)OC)[C@@H]1OC(C)=O)[C@@H]32` reads “inactive [at 17.4 µM]”; that for `O=C1NC(Cc2c[nH]c3ccccc23)C(=O)NC1Cc1cnc[nH]1` (stereo not given), “inactive”.

Source of the values: PubChem BioAssay (NCATS).
